The record followed here is PubChem BioAssay.

Structures are written as SMILES. Calls of active or inactive are those of the source.

Experiment [1] in a line: binders of probe aFSTL3 on microarray, primary screen, stem cell growth factor project, biochemical, small-molecule microarray, fluorescence 635/667 (AID 1064).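 Further: measures binding of the biotinylated anti-FSTL3 antibody to printed compounds.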 The note with it: higher = more signal.
The nature of experiment [2]: binders from COS7 lysate, DM2A8 probe, primary screen, torsin A project, cell lysate, small-molecule microarray, fluorescence 635/667 (AID 1065). The note with it: higher = more signal, COS7 lysate expressing mutant human TOR1A.
Experiment [3] is described as follows: binders of probe aFGF2 on microarray, primary screen, stem cell growth factor project, biochemical, small-molecule microarray, fluorescence 635/667 (AID 1067).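 Further: measures binding of biotinylated aFGF2 protein to printed compounds on slides; z-score merges feature fluorescence and signal-to-noise across triplicate slides.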 The note with it: higher = more signal.
The nature of experiment [4]: binders of probe aFGF10 on microarray, primary screen, stem cell growth factor project, biochemical, small-molecule microarray, fluorescence 635/667 (AID 1071).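 Further: score merges 667 nm spot intensity and signal to noise from triplicate slides.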 The note with it: higher = more signal.
For experiment [5], the target named is Neurogenic locus notch homolog protein 2 (Homo sapiens) (UniProt Q04721). Nature of the experiment: Notch2 binders on small-molecule microarrays, primary screen, biochemical, small-molecule microarray, 635 nm fluorescence, stem cell growth factors (AID 1073). The note with it: Notch2 binding, higher = more signal.
Sequence of Neurogenic locus notch homolog protein 2 (Homo sapiens) (Q04721 whole entry, looked up, canonical isoform): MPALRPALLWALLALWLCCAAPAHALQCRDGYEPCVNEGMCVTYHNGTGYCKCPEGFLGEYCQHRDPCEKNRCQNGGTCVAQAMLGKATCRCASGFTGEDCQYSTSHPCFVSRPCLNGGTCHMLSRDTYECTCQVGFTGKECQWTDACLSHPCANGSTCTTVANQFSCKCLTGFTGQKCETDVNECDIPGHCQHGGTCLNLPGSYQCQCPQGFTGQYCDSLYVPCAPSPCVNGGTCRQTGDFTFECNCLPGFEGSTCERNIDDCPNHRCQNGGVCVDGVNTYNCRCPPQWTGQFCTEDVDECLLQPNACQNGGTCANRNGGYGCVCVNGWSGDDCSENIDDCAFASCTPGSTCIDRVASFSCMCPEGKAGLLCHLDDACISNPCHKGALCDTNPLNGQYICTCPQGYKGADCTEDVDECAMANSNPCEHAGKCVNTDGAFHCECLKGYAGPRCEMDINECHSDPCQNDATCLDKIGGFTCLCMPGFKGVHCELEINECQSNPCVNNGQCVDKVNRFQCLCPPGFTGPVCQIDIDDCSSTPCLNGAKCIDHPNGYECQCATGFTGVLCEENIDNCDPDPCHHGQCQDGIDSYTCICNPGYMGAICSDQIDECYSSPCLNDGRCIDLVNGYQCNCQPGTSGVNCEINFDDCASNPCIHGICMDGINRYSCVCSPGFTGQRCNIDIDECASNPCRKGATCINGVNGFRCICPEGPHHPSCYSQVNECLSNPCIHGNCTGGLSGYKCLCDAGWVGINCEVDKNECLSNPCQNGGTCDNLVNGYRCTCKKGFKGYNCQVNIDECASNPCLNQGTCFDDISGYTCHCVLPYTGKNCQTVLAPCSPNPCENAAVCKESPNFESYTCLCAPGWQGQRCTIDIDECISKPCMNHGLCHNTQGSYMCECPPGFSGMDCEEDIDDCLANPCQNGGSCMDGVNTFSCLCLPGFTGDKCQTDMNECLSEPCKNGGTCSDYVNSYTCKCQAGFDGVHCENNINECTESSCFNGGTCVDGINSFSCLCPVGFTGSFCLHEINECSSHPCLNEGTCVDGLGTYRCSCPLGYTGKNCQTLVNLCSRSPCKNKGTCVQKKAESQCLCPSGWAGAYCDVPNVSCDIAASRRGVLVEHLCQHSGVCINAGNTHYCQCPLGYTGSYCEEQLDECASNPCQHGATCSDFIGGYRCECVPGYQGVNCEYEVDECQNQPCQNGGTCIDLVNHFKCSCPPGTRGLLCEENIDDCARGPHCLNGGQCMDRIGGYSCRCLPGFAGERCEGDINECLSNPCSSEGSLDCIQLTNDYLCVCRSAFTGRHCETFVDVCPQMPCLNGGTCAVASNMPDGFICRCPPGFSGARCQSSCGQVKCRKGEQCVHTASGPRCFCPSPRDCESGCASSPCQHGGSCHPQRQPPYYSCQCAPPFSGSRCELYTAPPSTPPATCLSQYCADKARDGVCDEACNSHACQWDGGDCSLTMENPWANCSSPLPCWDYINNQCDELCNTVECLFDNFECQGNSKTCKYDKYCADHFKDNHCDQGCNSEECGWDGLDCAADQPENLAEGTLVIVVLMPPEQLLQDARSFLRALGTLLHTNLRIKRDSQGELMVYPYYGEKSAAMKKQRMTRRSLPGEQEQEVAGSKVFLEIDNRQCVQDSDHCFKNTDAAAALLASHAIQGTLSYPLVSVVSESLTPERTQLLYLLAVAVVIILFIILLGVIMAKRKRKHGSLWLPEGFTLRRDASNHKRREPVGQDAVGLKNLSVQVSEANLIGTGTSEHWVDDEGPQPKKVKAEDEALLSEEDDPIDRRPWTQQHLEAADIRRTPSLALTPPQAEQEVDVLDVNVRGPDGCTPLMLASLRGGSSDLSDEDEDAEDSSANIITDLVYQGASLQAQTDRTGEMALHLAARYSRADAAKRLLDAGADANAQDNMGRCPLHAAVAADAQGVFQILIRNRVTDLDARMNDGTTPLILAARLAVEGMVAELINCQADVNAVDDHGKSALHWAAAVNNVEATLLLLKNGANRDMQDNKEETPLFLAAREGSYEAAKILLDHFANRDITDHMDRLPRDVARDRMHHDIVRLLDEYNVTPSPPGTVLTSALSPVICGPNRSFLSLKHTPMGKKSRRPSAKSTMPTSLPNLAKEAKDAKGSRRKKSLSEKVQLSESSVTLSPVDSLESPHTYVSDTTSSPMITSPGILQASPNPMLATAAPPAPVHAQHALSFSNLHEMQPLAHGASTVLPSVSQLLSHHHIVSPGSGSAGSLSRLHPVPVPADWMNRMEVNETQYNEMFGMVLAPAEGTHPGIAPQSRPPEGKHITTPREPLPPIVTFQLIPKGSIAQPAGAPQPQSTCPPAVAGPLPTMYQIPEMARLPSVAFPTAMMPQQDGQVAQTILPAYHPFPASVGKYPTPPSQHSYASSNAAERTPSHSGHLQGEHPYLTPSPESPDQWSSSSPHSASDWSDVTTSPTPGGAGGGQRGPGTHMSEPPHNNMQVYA
Experiment [6] addresses Pro-neuregulin-1, membrane-bound isoform (Homo sapiens) (UniProt Q02297). Nature of the experiment: NRG1 binders on small-molecule microarrays, primary screen, psychiatric disease protein project, biochemical, small-molecule microarray, fluorescence 635/667 (AID 1075).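 Further: score combines 667 nm spot fluorescence with signal to noise.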 The note with it: NRG1 binding, 635 nm fluorescence, higher = more signal.
Experiment [7] deals with Neuregulin-1 EGF-like domain. Nature of the experiment: binders of neuregulin-1 EGF-like domain, primary screen, biochemical, small-molecule microarray, 635 nm fluorescence (AID 1081).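 Further: binding of the protein to compounds printed on small-molecule microarray slides.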 The note with it: small-molecule microarray binding, higher = more signal.
Experiment [8] can be described thus: FRG1 promoter luciferase signal modulators, primary screen, FRG1 inhibition for FSHD, cell-based, C2C12 myotubes, firefly/Renilla luciferase, luminescence (AID 1084). The note with it: higher = more signal, called active from +8 up or from −8 down.
Experiment [9] in a line: binders of probe aFST on microarray, primary screen, stem cell growth factor project, biochemical, small-molecule microarray, fluorescence 635/667 (AID 1086).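 Further: score merges 667 nm fluorescence with signal-to-noise of each printed compound spot.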 The note with it: higher = more signal.
Experiment [10] can be described thus: binders of probe aHhip on microarray, primary screen, stem cell growth factor project, biochemical, small-molecule microarray, fluorescence 635/667 (AID 1087).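 Further: score merges spot fluorescence at 667nm with spot signal to noise ratio.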 The note with it: higher = more signal.
The subject of experiment [11] is PRMT1 (protein arginine N-methyltransferase 1). The experiment is described as follows: PRMT1 binders on small-molecule microarrays, primary screen, biochemical, small-molecule microarray, 635 nm fluorescence (AID 1088).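 Further: binding of Prmt1 protein to compounds spotted on small-molecule microarray slides.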 The note with it: small-molecule microarray binding, higher = more signal.
A short description of experiment [12]: yeast growth modulation, basal conditions, primary screen, YJM789 clinical isolate, OD600, 24 h (AID 1089).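 Further: growth of clinical yeast isolate S. cerevisiae YJM 789 seeded 1000 cells per well; test concentration not given here.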 The note with it: S. cerevisiae YJM789 growth, higher = more signal, called active from +8 up or from −8 down.
A short description of experiment [13]: fission yeast growth modulation, primary screen, strain 972, OD600, 24 h, no modulator (AID 1090).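 Further: basal condition with compound alone and no growth modifier present; test concentration not given here.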 The note with it: S. pombe 972 growth, higher = more signal, called active from +8 up or from −8 down.
The nature of experiment [14]: S. cerevisiae growth modulation with rapamycin, primary screen, strain BY4716, OD600, 96 h (AID 1091). Further: test concentration not given here. The note with it: higher = more signal, called active from +8 up or from −8 down.
In experiment [15] the target is Torsin-1A-interacting protein 2 (Homo sapiens) (UniProt Q8NFQ8). The experiment is described as follows: LULL1 binders on small-molecule microarray, primary screen, cell lysate, human LULL1 lysate, 635/667 nm fluorescence (AID 1092).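 Further: probe is lysate of COS7 cells overexpressing human LULL1; score merges per-feature 667 nm fluorescence with signal-to-noise.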 The note with it: hLULL1 lysate binding, 635 nm fluorescence, higher = more signal.
Sequence of Torsin-1A-interacting protein 2 (Homo sapiens) (Q8NFQ8 whole entry, looked up): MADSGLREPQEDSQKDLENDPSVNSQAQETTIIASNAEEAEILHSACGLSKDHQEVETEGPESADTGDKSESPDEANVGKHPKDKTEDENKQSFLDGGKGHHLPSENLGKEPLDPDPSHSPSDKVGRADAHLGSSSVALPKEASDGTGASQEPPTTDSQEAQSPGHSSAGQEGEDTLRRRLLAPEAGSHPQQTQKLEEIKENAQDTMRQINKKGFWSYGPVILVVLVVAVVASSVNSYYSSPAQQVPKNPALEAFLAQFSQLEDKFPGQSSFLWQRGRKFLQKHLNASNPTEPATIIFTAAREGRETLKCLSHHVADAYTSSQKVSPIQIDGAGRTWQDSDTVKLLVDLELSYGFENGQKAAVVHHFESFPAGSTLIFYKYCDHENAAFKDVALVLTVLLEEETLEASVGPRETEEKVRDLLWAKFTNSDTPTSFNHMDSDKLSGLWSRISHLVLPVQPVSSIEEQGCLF
Experiment [16] can be described thus: E. coli growth modulation, two-sided OD650, primary screen, E. coli filamentation project, strain DRC41, 24 h (AID 1093).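 Further: MC1000 strain lacking acrAB efflux and sulA so SOS filamentation is blocked; test concentration not given here.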 The note with it: OD650, 24 h, higher = more signal, called active from +8 up or from −8 down.
A short description of experiment [17]: small-molecule microarray binders of probe aLefty2, primary screen, biochemical, biotinylated probe, 635/667 nm fluorescence (AID 1094).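 Further: score merges spot fluorescence near 667 nm with spot signal-to-noise ratio.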 The note with it: higher = more signal.
Experiment [18] has as its system Noggin (protein binding on small-molecule microarray). Nature of the experiment: Noggin binders on small-molecule microarray, primary screen, biochemical, 635/667 nm fluorescence (AID 1095).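 Further: score merges 667 nm feature fluorescence with signal to noise over triplicate slides.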 The note with it: 635 nm fluorescence, higher = more signal.
In experiment [19] the target is Neurogenic locus notch homolog protein 3 (Homo sapiens) (UniProt Q9UM47). Nature of the experiment: NOTCH3 binders on small-molecule microarray, primary screen, biochemical, 635/667 nm fluorescence (AID 1096). The note with it: NOTCH3 binding, 635 nm fluorescence, higher = more signal.
The nature of experiment [20]: small-molecule microarray binders of probe aEGFR, primary screen, biochemical, biotinylated probe, 635/667 nm fluorescence (AID 1097).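 Further: probe is a biotinylated anti-EGFR antibody binding compounds printed on slides; score combines fluorescence near 667 nm and signal to noise of each spot.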 The note with it: higher = more signal.

Sequence of Pro-neuregulin-1, membrane-bound isoform (Homo sapiens) (Q02297 whole entry, looked up, the tested form may be a part, canonical isoform): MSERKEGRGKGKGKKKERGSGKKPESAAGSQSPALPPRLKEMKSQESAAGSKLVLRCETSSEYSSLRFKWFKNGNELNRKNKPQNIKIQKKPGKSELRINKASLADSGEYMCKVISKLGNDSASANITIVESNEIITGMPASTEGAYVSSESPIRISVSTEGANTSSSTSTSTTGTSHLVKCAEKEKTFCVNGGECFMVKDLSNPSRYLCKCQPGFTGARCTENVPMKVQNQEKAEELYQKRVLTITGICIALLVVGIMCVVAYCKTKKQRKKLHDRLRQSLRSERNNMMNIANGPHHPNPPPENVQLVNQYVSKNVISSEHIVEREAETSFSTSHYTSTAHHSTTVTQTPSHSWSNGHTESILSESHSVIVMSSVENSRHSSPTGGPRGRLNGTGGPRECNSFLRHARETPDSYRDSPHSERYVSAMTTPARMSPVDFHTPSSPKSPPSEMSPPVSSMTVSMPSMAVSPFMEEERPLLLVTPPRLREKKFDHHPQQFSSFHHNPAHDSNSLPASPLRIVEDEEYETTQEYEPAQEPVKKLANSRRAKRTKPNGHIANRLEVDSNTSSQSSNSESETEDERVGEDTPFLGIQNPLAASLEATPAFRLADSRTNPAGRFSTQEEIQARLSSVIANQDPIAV

With `COc1ccc(CCNC(=O)[C@@H]2c3ccccc3C(=O)N(Cc3ccccc3Cl)[C@H]2c2ccc(CO)cc2)cc1`, the composite z-score was 0.199 in experiment [1]; 0.0795 in experiment [2]; -0.123 in [3]; 0.218 in experiment [4]; 0.586 in experiment [5]; 0.8 in experiment [6]. For the same molecule, the composite z-score in experiment [7] was 1.38; in experiment [9] it was 0.19; in [10], -0.214; in [11], 0.533; in experiment [15], 1.65; in experiment [17], -0.0299. The composite z-score in experiment [18] is -0.215; in [19] it was 0.124; in experiment [20], 0.0121. The z-score in [8] was -2.28 (inactive); in [12] it was -0.874 (inactive); in experiment [13], -0.96 (inactive); in experiment [14], 0.35 (inactive); in experiment [16] it was -0.139 (inactive).
In the case of `CNS(=O)(=O)c1ccc(C)cc1`, the composite z-score in [1] was -0.366; in experiment [2] it was 0.182; in experiment [3], -0.14; in [4], 0.248; in [5] it was 0.192; in experiment [6] it was -0.0687. The composite z-score in experiment [7] is 0.314; in [9] it was 0.209; in experiment [10], -0.0346; in [11], 1.14; in experiment [15], 0.283; in experiment [17], -0.165. The composite z-score in experiment [18] is 1.19; in [19] it was 0.629; in experiment [20] it was -0.101. Further, the z-score in experiment [8] is -0.443 (inactive); in [12] it was -2.29 (inactive); in [13], -2.38 (inactive); in experiment [14], -0.719 (inactive); in experiment [16], 2.55 (inactive).
As for `C=CC1(C(=O)OC)CC=C(C(=O)OC)CC1` (stereo not given), the composite z-score in experiment [1] was -0.219; in [2], 0.191; in experiment [3], -0.0226; in [4] it was 1.17; in [5] it was 1.12; in experiment [6], 1.73. Besides, the composite z-score in [7] is 1.12; in experiment [9], 0.0908; in [10] it was 0.0623; in experiment [11], 0.911; in experiment [15], 0.531; in experiment [17], -0.0449. In addition, the composite z-score in [18] was found to be 0.533; in experiment [19], 0.57; in experiment [20] it was 0.0413. Besides, the z-score in [8] is -0.941 (inactive); in experiment [12], -1.64 (inactive); in experiment [13], 0.358 (inactive); in experiment [14] it was -0.624 (inactive); in experiment [16] it was -0.487 (inactive).
`CC(C)=CCCC(C)=CC(O)C1C=CC2C(=O)N(C)C(=O)C2N1Nc1ccccc1` (stereo not given): the composite z-score in experiment [1] came to 0.0019; in experiment [2] it was 0.708; in experiment [3] it was 0.231; in experiment [4], 0.942; in experiment [5], 1.6; in [6] it was 1.72. In addition, the composite z-score in experiment [7] was 1.2; in experiment [9], 1.24; in [10] it was -0.159; in [11] it was 1.55; in experiment [15], 3.29; in experiment [17], 0.245. In addition, the composite z-score in experiment [18] turned out to be 0.411; in experiment [19] it was 1.03; in experiment [20] it was 0.167. The z-score was -1.04 (inactive) in experiment [8]; -0.193 (inactive) in experiment [12]; -1.26 (inactive) in experiment [13]; 2.76 (inactive) in experiment [14]; -0.339 (inactive) in experiment [16].
As for `COc1cc2c(cc1O)C(c1cccs1)N(C)CC2` (stereo not given), the composite z-score in [1] is -0.101; in experiment [2], -0.493; in [3] it was -0.201; in experiment [4], -0.143; in experiment [5] it was -0.521; in experiment [6], -0.714. Also, the composite z-score in [7] is -0.31; in experiment [9], -0.166; in experiment [10], -0.0994; in experiment [11], -0.414; in experiment [15] it was -0.849; in experiment [17], -0.0943. The composite z-score in [18] is -0.428; in experiment [19], -0.0102; in [20], -0.151. For the same molecule, the z-score was 0.52 (inactive) in experiment [8]; 0.213 (inactive) in experiment [12]; 1.07 (inactive) in experiment [13]; -2.13 (inactive) in experiment [14]; 0.841 (inactive) in experiment [16].
